Assay results reported in PubChem BioAssay AID1159580 (chemical genetic matrix, 2015).
Values joined by “and” are separate entries in the source; they are usually repeats but may differ in a detail not shown here. Identical values can stand only once. The whole screen tested about 5,500 compounds, of which about 2,000 (36%) were called active. Inconclusive results (about 18%) are left out. No stated cut-off is given here; in the data, active means normalized growth mostly below about 0.91 (no sharp cut-off); inconclusive means no clear call, values can overlap the other calls; inactive means mostly above about 0.92. The list shows a part of the results.

Test: chemical genetic growth profiling, strain panel (AID 1159580);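 further: tested at 20 µM; growth read once vehicle control cultures reached saturation at 30 °C; 1 = growth at the plate median or of vehicle wells; lower values mean less growth of the strain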
Settings: growth OD

Measured: normalized growth

Cn1c(=O)c2c(ncn2C)n(C)c1=O
inactive: S. cerevisiae deletion strains, locus YJR043C, strain POL32, active compounds read low 1.02 | S. cerevisiae deletion strains, locus YJR066W, strain TOR1, active compounds read low 0.97 | S. cerevisiae deletion strains, locus YJR075W, strain HOC1, active compounds read low 1 | S. cerevisiae deletion strains, locus YKL009W, strain mrt4, active compounds read low 1.03 | S. cerevisiae deletion strains, locus YKL068W, active compounds read low 1.01 | S. cerevisiae deletion strains, locus YKL085W, strain MDH1 (second series), active compounds read low 0.991 | S. cerevisiae deletion strains, locus YKL085W, strain MDH1, active compounds read low 0.991 | S. cerevisiae deletion strains, locus YKL160W, strain elf1, active compounds read low 1.02 | S. cerevisiae deletion strains, locus YKR001C, strain vps1, active compounds read low 1 | S. cerevisiae deletion strains, locus YKR026C, strain gcn3, active compounds read low 0.965 | S. cerevisiae deletion strains, locus YKR091W, strain srl3, active compounds read low 0.969 | S. cerevisiae deletion strains, locus YLL001W, strain dnm1, active compounds read low 0.932 | S. cerevisiae deletion strains, locus YLL026W, active compounds read low 0.962 | S. cerevisiae deletion strains, locus YLL041C, strain sdh2, active compounds read low 0.976 | S. cerevisiae deletion strains, locus YLR027C, strain aat2, active compounds read low 0.976 | S. cerevisiae deletion strains, locus YLR039C, strain RIC1, active compounds read low 0.989 | S. cerevisiae deletion strains, locus YLR058C, strain SHM2, active compounds read low 1 | S. cerevisiae deletion strains, locus YLR102C, strain apc9, active compounds read low 1.01 | S. cerevisiae deletion strains, locus YLR113W, strain HOG1, active compounds read low 1.04 | S. cerevisiae deletion strains, locus YLR258W, strain gsy2, active compounds read low 0.976 | S. cerevisiae deletion strains, locus YLR262C, strain YPT6 (second series), active compounds read low 0.996 | S. cerevisiae deletion strains, locus YLR262C, strain YPT6, active compounds read low 0.988 | S. cerevisiae deletion strains, locus YLR268W, strain sec22, active compounds read low 1.03 | S. cerevisiae deletion strains, locus YLR320W, strain mms22, active compounds read low 0.987 | S. cerevisiae deletion strains, locus YLR330W, strain CHS5, active compounds read low 0.999 | S. cerevisiae deletion strains, locus YLR342W, strain FKS1 (second series), active compounds read low 1.03 | S. cerevisiae deletion strains, locus YLR342W, strain FKS1, active compounds read low 0.983 | S. cerevisiae deletion strains, locus YLR357W, strain rsc2, active compounds read low 0.98 | S. cerevisiae deletion strains, locus YLR370C, strain arc18, active compounds read low 0.936 | S. cerevisiae deletion strains, locus YLR371W, strain rom2, active compounds read low 0.989 | S. cerevisiae deletion strains, locus YLR384C, strain iki3, active compounds read low 0.97 | S. cerevisiae deletion strains, locus YLR418C, strain cdc73, active compounds read low 0.947 | S. cerevisiae deletion strains, locus YML016C, strain PPZ1, active compounds read low 0.995 | S. cerevisiae deletion strains, locus YML032C, strain rad52, active compounds read low 1.01 | S. cerevisiae deletion strains, locus YML120C, strain ndi1, active compounds read low 0.926 | S. cerevisiae deletion strains, locus YML124C, strain tub3, active compounds read low 1 | S. cerevisiae deletion strains, locus YMR058W, strain fet3, active compounds read low 0.96 | S. cerevisiae deletion strains, locus YMR078C, strain ctf18, active compounds read low 0.995 | S. cerevisiae deletion strains, locus YMR125W, strain sto1, active compounds read low 0.954 | S. cerevisiae deletion strains, locus YMR129W, active compounds read low 0.988 | S. cerevisiae deletion strains, locus YMR205C, strain PFK2, active compounds read low 0.991 | S. cerevisiae deletion strains, locus YMR223W, strain ubp8, active compounds read low 1 | S. cerevisiae deletion strains, locus YMR231W, strain pep5, active compounds read low 0.987 | S. cerevisiae deletion strains, locus YMR307W, strain GAS1, active compounds read low 0.974 and 0.988 | S. cerevisiae deletion strains, locus YNL067W, strain RPL9B, active compounds read low 1 | S. cerevisiae deletion strains, locus YNL071W, strain lat1, active compounds read low 0.995 | S. cerevisiae deletion strains, locus YNL128W, strain TEP1, active compounds read low 0.997 | S. cerevisiae deletion strains, locus YNL175C, strain NOP13, active compounds read low 1.02 | S. cerevisiae deletion strains, locus YNL183C, strain NPR1, active compounds read low 0.987 | S. cerevisiae deletion strains, locus YNL197C, strain WHI3, active compounds read low 1.12 | S. cerevisiae deletion strains, locus YNL209W, strain ssb2, active compounds read low 0.959 | S. cerevisiae deletion strains, locus YNL224C, strain SQS1, active compounds read low 1.01 | S. cerevisiae deletion strains, locus YNL233W, strain BNI4, active compounds read low 0.984 | S. cerevisiae deletion strains, locus YNL248C, strain rpa49, active compounds read low 1.03 | S. cerevisiae deletion strains, locus YNL250W, strain rad50, active compounds read low 1.01 | S. cerevisiae deletion strains, locus YNL271C, strain bni1, active compounds read low 1.01 | S. cerevisiae deletion strains, locus YNL298W, strain CLA4, active compounds read low 1.01 | S. cerevisiae deletion strains, locus YNL307C, strain MCK1, active compounds read low 1 | S. cerevisiae deletion strains, locus YNL322C, strain KRE1 (second series), active compounds read low 0.963 | S. cerevisiae deletion strains, locus YNL322C, strain KRE1, active compounds read low 0.995 | S. cerevisiae deletion strains, locus YNR049C, strain mso1, active compounds read low 0.956 | S. cerevisiae deletion strains, locus YNR052C, strain pop2, active compounds read low 1 | S. cerevisiae deletion strains, locus YOL006C, strain TOP1, active compounds read low 1.04 | S. cerevisiae deletion strains, locus YOL012C, strain htz1 0.798 | S. cerevisiae deletion strains, locus YOL147C, strain pex11, active compounds read low 0.998 | S. cerevisiae deletion strains, locus YOR001W, strain rrp6, active compounds read low 0.979 | S. cerevisiae deletion strains, locus YOR061W, strain CKA2, active compounds read low 1.01 | S. cerevisiae deletion strains, locus YOR069W, strain VPS5, active compounds read low 1 | S. cerevisiae deletion strains, locus YOR070C, strain gyp1, active compounds read low 0.993 | S. cerevisiae deletion strains, locus YOR080W, strain dia2, active compounds read low 0.956 | S. cerevisiae deletion strains, locus YOR083W, strain WHI5 (second series), active compounds read low 1.02 | S. cerevisiae deletion strains, locus YOR083W, strain WHI5, active compounds read low 1.01 | S. cerevisiae deletion strains, locus YOR106W, strain vam3, active compounds read low 0.969 | S. cerevisiae deletion strains, locus YOR136W, strain idh2, active compounds read low 1.01 | S. cerevisiae deletion strains, locus YOR144C, strain elg1, active compounds read low 1 | S. cerevisiae deletion strains, locus YOR184W, strain ser1, active compounds read low 1.01 | S. cerevisiae deletion strains, locus YOR231W, strain MKK1, active compounds read low 1.04 | S. cerevisiae deletion strains, locus YOR265W, strain rbl2, active compounds read low 0.963 | S. cerevisiae deletion strains, locus YOR270C, strain vph1, active compounds read low 0.988 | S. cerevisiae deletion strains, locus YOR290C, strain snf2, active compounds read low 0.952 | S. cerevisiae deletion strains, locus YOR316C, strain cot1, active compounds read low 1.01 | S. cerevisiae deletion strains, locus YPL051W, strain arl3, active compounds read low 0.949 | S. cerevisiae deletion strains, locus YPL055C, strain LGE1, active compounds read low 0.998 | S. cerevisiae deletion strains, locus YPL078C, strain atp4, active compounds read low 1.02 | S. cerevisiae deletion strains, locus YPL106C, strain sse1, active compounds read low 0.929 | S. cerevisiae deletion strains, locus YPL240C, strain hsp82, active compounds read low 0.974 | S. cerevisiae deletion strains, locus YPL241C, strain CIN2, active compounds read low 0.998 and 1.01 | S. cerevisiae deletion strains, locus YPL256C, strain CLN2, active compounds read low 1.09 | S. cerevisiae deletion strains, locus YPR119W, strain clb2, active compounds read low 0.996 | S. cerevisiae deletion strains, locus YPR141C, strain kar3, active compounds read low 0.992 | S. cerevisiae deletion strains, locus YPR163C, strain tif3, active compounds read low 0.991 | S. cerevisiae deletion strains, locus YPR167C, strain met16, active compounds read low 1 | S. cerevisiae deletion strains, strain wtn01, active compounds read low 1.04 | S. cerevisiae strains, strain wild type, active compounds read low 1
active: S. cerevisiae deletion strains, locus YLR221C, strain rsa3, active compounds read low 0.89
